# Compound activity deposited in PubChem by The Scripps Research Institute Molecular Screening Center.
# Shown are actives, neighbours in structure and some others; about 2.9% of the full set was active somewhere.
# LYPLA1 inh: blocks human lysophospholipase 1, a PME1 counter-screen; hit rate 0.16% among 320,000; inhibition, % at 5.9 µM; O75608; recombinant LYPLA1, FP-Rh probe fluorescence polarization; AID 2174;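 active = inhibition above the mean of all tested compounds plus 3 SD, set per campaign, cut at about 14% in these data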;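 note: inhibitors block serine hydrolase probe labeling of LYPLA1 so polarization falls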
# Target sequence (O75608 whole entry, looked up): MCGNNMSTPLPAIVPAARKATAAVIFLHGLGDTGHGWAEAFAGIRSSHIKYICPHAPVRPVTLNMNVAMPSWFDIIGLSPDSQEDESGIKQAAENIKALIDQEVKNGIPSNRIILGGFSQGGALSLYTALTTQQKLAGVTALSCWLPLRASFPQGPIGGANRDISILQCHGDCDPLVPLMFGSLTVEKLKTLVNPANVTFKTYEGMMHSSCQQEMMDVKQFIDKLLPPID
# PAFAH1B3 FP inh: inhibitors of human PAFAH1B3; inhibition, % at 3.39 µM; hit rate 0.28% among 340,000; recombinant PAFAH1B3, FP-rhodamine probe, fluorescence polarization; Q15102; AID 492972;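 active = inhibition above the screen-wide average of all tested compounds plus 3 SD, cut at about 25% in these data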
# pPAFAH FP inh: pPAFAH (human) enzyme inhibition; Q13093; recombinant pPAFAH, FP-rhodamine probe fluorescence polarization; inhibition, % at 3.39 µM; hit rate 1.5% among 330,000; AID 463082;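 active = inhibition above the mean inhibition across the screen plus 3 SD, cut at about 25% in these data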;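 note: inhibitors block binding of the rhodamine activity-based probe so polarization drops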
# Target sequence (Q13093 whole entry, looked up): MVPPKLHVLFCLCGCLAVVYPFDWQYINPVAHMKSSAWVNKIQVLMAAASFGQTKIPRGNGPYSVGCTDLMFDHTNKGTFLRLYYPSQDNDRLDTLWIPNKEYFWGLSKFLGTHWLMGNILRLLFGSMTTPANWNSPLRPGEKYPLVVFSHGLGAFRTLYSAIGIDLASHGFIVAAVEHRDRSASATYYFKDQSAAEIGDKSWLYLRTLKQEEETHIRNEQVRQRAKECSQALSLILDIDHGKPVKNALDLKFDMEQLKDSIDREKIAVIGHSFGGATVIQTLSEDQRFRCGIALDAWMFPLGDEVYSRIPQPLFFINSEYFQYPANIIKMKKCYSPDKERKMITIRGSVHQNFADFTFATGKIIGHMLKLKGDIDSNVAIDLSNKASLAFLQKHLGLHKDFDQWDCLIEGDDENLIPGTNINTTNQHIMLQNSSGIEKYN
# LYPLA2 inh: LYPLA2 (human) inhibition in PME1 counter-screen; hit rate 0.38% among 320,000; inhibition, % at 5.9 µM; AID 2177; O95372; recombinant LYPLA2, FP-Rh probe fluorescence polarization;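 active = inhibition above the screen-wide mean plus 3 SD, limit set per campaign, cut at about 26% in these data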
# PAFAH1B2 FP inh: PAFAH1B2 (human) inhibition; recombinant PAFAH1B2, FP-rhodamine activity probe, fluorescence polarization; inhibition, % at 3.39 µM; hit rate 1.2% among 340,000; AID 492953;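 active = inhibition above the mean of all tested compounds plus 3 SD, cut at about 24% in these data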
# PAFAH2 inh: PAFAH2 (human) inhibition; Q99487; recombinant PAFAH2, FP-rhodamine activity probe, fluorescence polarization; inhibition, % at 3.39 µM; hit rate 0.99% among 340,000; AID 492956;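 active = inhibition above the mean over all tested compounds plus 3 SD, cut at about 30% in these data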;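 note: inhibitors block probe labeling of enzyme so polarization drops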
# PAFAH2 FP conf: confirmation of human PAFAH2 inhibitors. shares compounds with PAFAH2 inh. hit rate 65% among 2,300. AID 493030. inhibition, % at 3.39 µM. recombinant PAFAH2, FP-rhodamine activity probe, fluorescence polarization;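 active = mean inhibition over three repeats above a set limit taken from the earlier primary screen, cut at about 30% in these data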;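 note: inhibitor blocks binding of rhodamine activity probe so polarization falls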
# A number is an active result; 0 = inactive; - = not tested or not shown.
SMILES,LYPLA1 inh,PAFAH1B3 FP inh,pPAFAH FP inh,LYPLA2 inh,PAFAH1B2 FP inh,PAFAH2 inh,PAFAH2 FP conf
Cc1nc(NC(=O)COC(=O)C2CC2C)c(Cl)cc1Cl (stereo unspecified),-,0,0,-,0,34,0
O=C(NNC(=O)c1cc(-c2ccco2)nc2ccccc12)c1ccccc1,0,0,0,0,0,0,-
CCOc1ccc(NC(=O)COC(=O)C2CC2C)cc1 (stereo unspecified),-,0,0,-,0,60,47
COc1ccc2c(c1)CCc1c-2n[nH]c1C(=O)NCCC(C)C,0,0,0,0,0,0,-
CC(C)C(=O)Nc1cccc(S(=O)(=O)c2cccc(NC(=O)C(C)C)c2)c1,0,0,0,0,0,0,-
Cn1c(=O)n(C)c2cc(S(=O)(=O)Nc3ccccc3C(=O)O)ccc21,0,0,0,0,0,0,-
O=C(c1cc(-c2ccccc2Cl)on1)N1CCN(C(=O)c2ccco2)CC1,0,0,0,0,0,43,35
Cc1cccc(-c2nc3ccccc3c3nncn23)c1,0,0,0,0,0,159,0
Nc1ccc(Nc2nc3ccccc3[nH]2)cc1,0,0,0,0,0,0,-
Cc1cc(C(=O)COC(=O)c2ccc(O)cc2)c(C)n1-c1ccccc1F,0,0,0,0,0,39,0
CCN(C(=O)COC(=O)c1ccccc1NC(=O)c1ccco1)C1CCS(=O)(=O)C1 (stereo unspecified),0,0,0,0,0,0,-
O=c1c2ccccc2nc(SCCN2CCCCC2)n1CCc1ccccc1,0,0,0,0,0,0,-
CC(NC(=O)COC(=O)c1ccc(N2CCCC2=O)cc1)c1ccc(F)cc1 (stereo unspecified),-,0,0,-,0,78,68
O=C(COC(=O)c1cccc(S(=O)(=O)N2CCCCC2)c1)NC1CCCCC1,0,0,0,0,0,77,76
O=C(COC(=O)c1cccnc1Cl)c1ccc(OC(F)F)cc1,0,0,0,0,0,0,-
O=C(Nc1ccc(Cl)cc1)[C@@H]1[C@@H]2C(=O)N(c3ccc(Cl)cc3)C(=O)[C@@H]2[C@H]2C=CC=NN21,0,0,0,0,0,33,0
Cc1oc(-c2ccccc2Cl)nc1CN(Cc1ccccn1)C[C@@H]1CCC(=O)N1,0,0,0,0,0,0,-
COc1cccc(NC(=O)NC2(C(=O)N3CCN(C)CC3)CCCCC2)c1,0,0,0,0,0,0,-
Cc1ccc(/C=C/C(=O)OCC(=O)NC(C)c2ccccc2)o1 (stereo unspecified),0,0,0,0,0,54,38
O=C(c1cc(-c2ccc(Cl)cc2Cl)on1)N1CCCC1,0,0,0,0,0,31,0
CCOc1ccc(C(=O)OCC(=O)Nc2cccc(S(=O)(=O)N3CCCC3)c2)cc1,0,0,0,0,0,68,57
Cc1ccc(C(=O)OCC(=O)NN2C(=O)NC3(CCC(C)CC3)C2=O)cc1 (stereo unspecified),0,0,0,0,0,74,54
COc1ccc(S(=O)(=O)NCC(=O)Nc2cccc(C)c2C)cc1OC,0,0,0,0,0,0,-
CCCCCCc1cc2cc(S(=O)(=O)c3ccc(F)cc3)c(=O)oc2cc1O,0,0,0,0,0,0,-
CC1CCC(N(C(=O)c2csnn2)C(C(=O)NC(C)(C)C)c2cccnc2)CC1 (stereo unspecified),0,0,0,0,0,0,-
SMILES,LYPLA1 inh,PAFAH1B3 FP inh,pPAFAH FP inh,LYPLA2 inh,PAFAH1B2 FP inh,PAFAH2 inh,PAFAH2 FP conf
Cc1nn(Cc2ccccc2)c(C)c1NC(=O)c1ccc([N+](=O)[O-])cc1[N+](=O)[O-],0,0,0,0,0,0,-
Cc1ccc(NC(=O)COC(=O)c2ccc(OC(F)F)cc2)cc1S(=O)(=O)N1CCCCC1,-,0,-,-,0,51,42
O=C(CCS(=O)(=O)c1ccc(Br)cc1)N1CCN(c2ccccc2)CC1,0,0,0,0,0,33,0
Cc1nnc(NC(=O)CSc2nnc(CNC(=O)C34CC5CC(CC(C5)C3)C4)n2C2CCCCC2)s1,0,0,0,0,0,0,-
O=C1CCC[C@H]2c3[nH]c4ccccc4c3CCN12,0,0,0,0,0,0,-
NC(=O)Nc1ccc(C(=O)OCC(=O)N2CCc3ccccc3C2)cc1,0,0,0,0,0,54,47
C[C@@H](C(=O)OCC(=O)c1ccccc1)N1C(=O)C2CCCCC2C1=O (stereo partly specified),-,0,0,-,0,0,-
CC(OC(=O)C1=NNC(=O)CC1)C(=O)Nc1ncc(Cl)cc1Cl (stereo unspecified),0,0,0,0,0,0,-
CCOC(=O)c1c(-c2cccs2)csc1NC(=O)CN(CC)CC,0,0,0,0,0,0,-
COc1ccc(/C=C/C(=O)OCC(=O)NCCC2=CCCCC2)cc1S(=O)(=O)N1CCOCC1,0,0,0,0,0,65,44
CCN(CC)S(=O)(=O)c1ccc(O)c(C(=O)OCC(=O)NC23CC4CC(CC(C4)C2)C3)c1,-,0,0,-,0,77,68
O=C(COC(=O)/C=C/c1cccc(Br)c1)NC1CC1,0,0,0,0,0,32,0
Cc1cccc2c1cnn2C(=O)Nc1cc(F)ccc1F,0,0,0,0,0,0,-
COc1cccc(NC(=O)CCC2CCN(C(=O)c3sccc3C)CC2)c1,0,0,0,0,0,0,-
COc1cc(/C=C/C(=O)OCC(=O)Nc2ccc(Cl)cn2)ccc1O,0,0,0,0,0,64,66
O=C1C=C(Nc2ccc(Cl)cc2Cl)CC(c2ccco2)C1 (stereo unspecified),0,0,0,0,0,45,37
CN1CCN(CC(=O)Nc2sc3c(c2C(=O)Nc2ccccc2)CCCC3)CC1,0,0,0,0,0,0,-
O=C(COC(=O)C1CC2CCCC(C1)C2=O)Nc1ccc(Cl)cn1 (stereo unspecified),0,0,0,0,0,47,0
CC(C)NC(=S)N/N=C/c1ccccc1[N+](=O)[O-],0,0,0,0,0,0,-
O=C(O)CN=C(NS(=O)(=O)c1ccccc1)c1ccccc1,0,0,0,0,0,0,-
COc1ccc(N2C(=O)C3[C@@H](C2=O)C2(Cl)C(Cl)=C(Cl)C3(Cl)C2(OC)OC)cc1 (stereo partly specified),0,0,0,0,0,33,31
CCOC(=O)c1ccc(NS(=O)(=O)c2cc3c4c(c2)CCN4C(=O)CC3)cc1,0,0,0,0,0,0,-
Cc1cc(C(=O)COC(=O)c2ccc(O)cc2)c(C)n1CC(F)(F)F,0,0,0,0,0,31,0
COc1cccc(NC(=O)COC(=O)c2c(F)cccc2F)c1,0,0,0,0,0,57,0
CCOC(=O)CNC(c1ccccc1)c1cc(Br)ccc1NC(=O)OCC (stereo unspecified),0,0,0,0,0,0,-
SMILES,LYPLA1 inh,PAFAH1B3 FP inh,pPAFAH FP inh,LYPLA2 inh,PAFAH1B2 FP inh,PAFAH2 inh,PAFAH2 FP conf
COC(=O)C(C)Sc1nc2ccsc2c(=O)n1Cc1ccccc1 (stereo unspecified),0,0,0,0,0,35,0
Cc1cc(=O)oc2c(C)c(OCC(=O)N3CCN(c4ccccc4)CC3)ccc12,0,0,0,0,0,0,-
O=C(COC(=O)c1ccc2c(c1)OCCO2)NCCc1ccc(F)cc1,-,0,0,-,0,68,54
O=C(OCc1nnc(-c2ccccc2Br)o1)c1ccco1,-,0,0,-,0,53,50
O=C(CCn1c(=O)sc2ccccc21)Nc1nc2ccccc2s1,0,0,0,0,0,0,-
COc1cccc(C(=O)Oc2ccc(N3C(=O)CCC3=O)c(C)c2)c1,0,0,0,0,0,0,-
O=C(/C=C/c1ccccc1Cl)NNC(=O)c1ccncc1,0,0,0,0,0,0,-
